In all, about 2,300 compounds went through this assay and about 330 (14%) showed activity.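 Rule for the calls: active = median modified Z-score above 1.96; inactive = 1.96 or below.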 Only a sample is shown.
tested on: HepG2 Srxn1-GFP reporter cells (+30 nM CDDO-Me); test: Srxn1-GFP intensity median modified Z-score relative to plate median; higher = stronger NRF2 / oxidative stress reporter activation, active = hit call of the paper; settings: 10 µM; exposure time: 24h
Procedure, shortened: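 The per-plate modified Z-score of GFP intensity, taken as a median across replicates, is what each value represents. Three replicate plates of HepG2 Srxn1-GFP BAC reporter cells were exposed for 24 h to an NRF2 activator at 30 nM combined with compound at 10 μM (≤0.1% DMSO). Cytoplasmic GFP per cell was read from confocal images, excluding any with under 100 cells, and scaling used 1.4826 × median absolute deviation.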

Row | SMILES | Srxn1-GFP intensity median modified Z-score
1 | Cc1ccc(C(=O)c2ccc(CC(=O)O)n2C)cc1 [euspeclibcmpd2405] | 0.508 (inactive)
2 | CC(C)=CCC/C(C)=C/CC/C(C)=C/CO [euspeclibcmpd2192] | 1.35 (inactive)
3 | CC(C)(C)NCC(O)COc1cccc2c1C[C@H](O)[C@H](O)C2 (stereo partly specified) [euspeclibcmpd814] | 0.0394 (inactive)
4 | NC(COCc1ccccc1)C(=O)O (stereo unspecified) [euspeclibcmpd2285] | -0.141 (inactive)
5 | O=C1C(CO)OC(O)C(O)C1O (stereo unspecified) [euspeclibcmpd526] | -0.212 (inactive)
6 | CC(C)C(NC(=O)[C@H](CC(=O)O)NC(=O)[C@H](CCCCN)NC(=O)[C@@H](N)CCCN=C(N)N)C(=O)N[C@@H](Cc1ccc(O)cc1)C(=O)O (stereo partly specified) [euspeclibcmpd1282] | -0.1 (inactive)
7 | C=C(CC)C(=O)c1ccc(OCC(=O)O)c(Cl)c1Cl [euspeclibcmpd119] | 14 (active)
8 | COc1ccccc1O [euspeclibcmpd1265] | -0.0107 (inactive)
9 | Nc1ccc(NC(=O)c2cc(Cl)ccc2O)c(Cl)c1 | 1.83 (inactive)
10 | O=C(O)C1=C(CCO)O[C@@H]2CC(=O)N12 [euspeclibcmpd2294] | 0.746 (inactive)
11 | N=c1[nH]nc(-c2cccc(Cl)c2Cl)c(=N)[nH]1 [euspeclibcmpd829] | -0.0242 (inactive)
12 | O=C(O)c1cc(=O)[nH]c(=O)[nH]1 [euspeclibcmpd1192] | -0.551 (inactive)
13 | N#Cc1ccc(C(c2ccc(C#N)cc2)n2cncn2)cc1 [euspeclibcmpd693] | -0.19 (inactive)
14 | O=C(CCCN1CCN(c2ccccn2)CC1)c1ccc(F)cc1 [euspeclibcmpd1317] | 0.00738 (inactive)
15 | O=C(CCc1ccc(O)cc1)c1c(O)cc(O)cc1O [euspeclibcmpd1518] | 16.3 (active)
16 | COc1ccc(C(=O)NCc2ccc(CN(C)C)cc2)cc1OC | 0.376 (inactive)
17 | CC(=O)O[C@H]1CC[C@@]2(C)C(=CCC3C2CC[C@@]2(C)C3CC[C@@H]2C(C)CCCC(C)C)C1 (stereo partly specified) [euspeclibcmpd2217] | -0.115 (inactive)
18 | COc1cc(O)c(C(=O)C=Cc2ccc(O)c(OC)c2)c(OC)c1 [euspeclibcmpd2193] | -0.497 (inactive)
19 | CC(=O)c1ccc(S(=O)(=O)CC(=O)NC2CCCC2)cc1 | 1.37 (inactive)
20 | CON=C(C(=O)NC1C(=O)N2C(C(=O)OCOC(=O)C(C)(C)C)=C(/C=C\c3scnc3C)CSC12)c1csc(=N)[nH]1 (stereo unspecified) [euspeclibcmpd753] | 0.022 (inactive)
21 | CC(=O)OC1=C2C(C)C(O)CC(O)(C(OC(=O)c3ccccc3)C3C4(OC(C)=O)COC4CC(O)C3(C)C1=O)C2(C)C (stereo unspecified) [euspeclibcmpd1937] | 0.285 (inactive)
22 | NC(=O)NC(CC(=O)O)C(=O)O (stereo unspecified) | 1.02 (inactive)
23 | CN1C2CC[C@H]1C[C@@H](OC(=O)C(O)c1ccccc1)C2 (stereo partly specified) [euspeclibcmpd2075] | 0.0546 (inactive)
24 | CCC1(O)C=C(OC2CC(N(C)C)C(O)C(C)O2)c2c(cc3c(O)c4c(O)ccc(O)c4c(O)c3c2O)C1C(=O)OC (stereo unspecified) [euspeclibcmpd1939] | 97.7 (active)

Row | SMILES | Srxn1-GFP intensity median modified Z-score
25 | COc1cccc2c(O)c3c(O)c4c(c(O)c3c(O)c12)=C(OC1C[C@H](N)[C@H](O)[C@H](C)O1)C[C@](O)(C(=O)CO)C=4 (stereo partly specified) [euspeclibcmpd2291] | 0.455 (inactive)
26 | Cc1ccc(Cl)c(Nc2ccccc2C(=O)O)c1Cl [euspeclibcmpd2058] | 0.0269 (inactive)
27 | CC(C)=CCCC1(C)C=Cc2c(O)c3c(c(CC=C(C)C)c2O1)OC12C(=CC4CC1C(C)(C)OC2(C=CC(C)C(=O)O)C4=O)C3=O (stereo unspecified) [euspeclibcmpd1425] | 127 (active)
28 | Cc1ccc(-c2cc(C(F)(F)F)nn2-c2ccc(S(N)(=O)=O)cc2)cc1 [euspeclibcmpd595] | 2.01 (active)
29 | COc1cc2occ(-c3ccccc3)c(=O)c2c(OC)c1C [euspeclibcmpd2367] | 3.02 (active)
30 | CCCCC(=O)O[C@]1(C(=O)CO)[C@@H](C)CC2C3CC=C4CC(=O)C=C[C@]4(C)[C@@]3(F)C(O)C[C@@]21C (stereo partly specified) [euspeclibcmpd36] | -0.635 (inactive)
31 | COc1cc(O)c(C(C)=O)c(OC)c1 [euspeclibcmpd1575] | -0.474 (inactive)
32 | CC(=O)c1c(O)c(C)c(O)c2c1OC1=CC(=O)C(C(C)=O)C(=O)C12C (stereo unspecified) [euspeclibcmpd1449] | 12.3 (active)
33 | CCCCC(CC)CN1CN(CC(CC)CCCC)CC(C)(N)C1 (stereo unspecified) [euspeclibcmpd1036] | 14.2 (active)
34 | CC(=O)N=c1[nH]nc(S(N)(=O)=O)s1 [euspeclibcmpd48] | 0.382 (inactive)
35 | CC1(C)O[C@@H]2CC3C4CC=C5CC(=O)C=C[C@]5(C)C4[C@@H](O)C[C@]3(C)[C@]2(C(=O)CO)O1 (stereo partly specified) [euspeclibcmpd859] | -0.247 (inactive)
36 | Cc1cccc(N=c2cc[nH]cc2S(=O)(=O)NC(=O)NC(C)C)c1 [euspeclibcmpd2184] | 0 (inactive)
37 | COc1c(CC(=O)c2cc3c(cc2O)OC(C)(C)C(O)C3)ccc2c1C=CC(C)(C)O2 (stereo unspecified) [euspeclibcmpd1608] | 7.77 (active)
38 | CC(C)C(N)C(=O)OCCOCn1cnc2c(=O)[nH]c(=N)[nH]c21 (stereo unspecified) [euspeclibcmpd757] | 0.568 (inactive)
39 | Cc1[nH]c(C)c(Cl)c(=O)c1Cl [euspeclibcmpd744] | 6.67 (active)
40 | CC(C)[N+]1(C)C2CC[C@H]1C[C@@H](OC(=O)C(CO)c1ccccc1)C2 (stereo partly specified) [euspeclibcmpd162] | 0.508 (inactive)
41 | CC(C)(CNC(=O)c1cccc(S(=O)(=O)N2CCNC(=O)C2)c1)N1CCOCC1 | 0.976 (inactive)
42 | O=C(O)CS [euspeclibcmpd2222] | -0.181 (inactive)
43 | COc1cc2c(cc1OC)C1(O)C(=O)c3ccc(O)c(C(=O)O)c3OC1CO2 (stereo unspecified) [euspeclibcmpd1511] | -0.131 (inactive)
44 | CC(C(=O)O)C1CCC2C3CC=C4CC(O)CCC4(C)C3CCC12C (stereo unspecified) [euspeclibcmpd1985] | 0.801 (inactive)
45 | O=C(O)c1nc2cc(Cl)c(Cl)cc2[nH]c1=O [euspeclibcmpd1804] | -0.361 (inactive)
46 | CCN(CC)C(=O)C(C#N)=Cc1cc(O)c(O)c([N+](=O)[O-])c1 [euspeclibcmpd861] | -0.942 (inactive)
47 | N=c1[nH]c(=O)c2c(CCc3ccc(C(=O)NC(CCC(=O)O)C(=O)O)cc3)c[nH]c2[nH]1 (stereo unspecified) [euspeclibcmpd2345] | -0.108 (inactive)
48 | Cc1cc(=O)oc2cc(O)c(O)cc12 [euspeclibcmpd1370] | -0.517 (inactive)

Row | SMILES | Srxn1-GFP intensity median modified Z-score
49 | CCC(=O)O[C@]1(C(=O)SCF)[C@H](C)CC2C3CC(F)=C4CC(=O)C=C[C@]4(C)C3(F)[C@@H](O)C[C@@]21C (stereo partly specified) [euspeclibcmpd975] | -0.942 (inactive)
50 | CC(=O)Oc1cccc(O)c1 [euspeclibcmpd584] | 0.144 (inactive)
51 | CC(=O)O[C@H]1C[C@@H](OC(C)=O)C(C)(C)C2CC(=O)[C@]3(C)C(CC[C@@]4(C)C(C(=O)O)OC(=O)C5OC543)[C@]21C (stereo partly specified) [euspeclibcmpd1389] | -0.386 (inactive)
52 | COc1cccc2c(O)c3c(O)c4c(c(O)c3c(O)c12)=C(O[C@H]1C[C@H](N)[C@H](O)[C@H](C)O1)C[C@](O)(C(C)=O)C=4 [euspeclibcmpd83] | 0.648 (inactive)
53 | Clc1ccc(CON=C(Cn2ccnc2)c2ccc(Cl)cc2Cl)c(Cl)c1 [euspeclibcmpd747] | -0.564 (inactive)
54 | CCc1cn(C2OCC(O)C2CO)c(=O)[nH]c1=O (stereo unspecified) [euspeclibcmpd543] | -0.196 (inactive)
55 | CN1CCN(C(=O)Oc2c3nccnc3c(O)n2-c2ccc(Cl)cn2)CC1 [euspeclibcmpd2130] | -0.245 (inactive)
56 | CC(=O)Oc1cccc(C(=O)O)c1OC(C)=O [euspeclibcmpd1107] | 0 (inactive)
57 | COC(=O)C(Cc1ccccc1)NC(=O)C(N)CC(=O)O (stereo unspecified) [euspeclibcmpd740] | -0.355 (inactive)
58 | CC1(C)O[C@@H]2[C@@H](CO[C@@]3(COS(N)(=O)=O)OC(C)(C)O[C@@H]23)O1 [euspeclibcmpd870] | 0.206 (inactive)
59 | COc1ccc(-c2cc(=O)c3cc(OC)ccc3o2)cc1 [euspeclibcmpd2272] | -0.0301 (inactive)
60 | CCCCCCOC(=O)N=C(N)c1ccc(NCc2nc3cc(C(=O)N(CCC(=O)OCC)c4ccccn4)ccc3n2C)cc1 [euspeclibcmpd2169] | 0.57 (inactive)
61 | O=C1CC(=O)c2c(c(O)c3ccccc3c2O)C1=O [euspeclibcmpd1727] | 8.98 (active)
62 | CC(NCCc1ccc(O)cc1)C(O)c1ccc(O)cc1 (stereo unspecified) [euspeclibcmpd402] | 0.107 (inactive)
63 | Cc1cc(C(C)(C)C)c(O)c(C)c1CC1=NCCN1 [euspeclibcmpd222] | 0.261 (inactive)
64 | OC[C@@H](O)[C@@H](O)[C@H](O)[C@@H](O)CO [euspeclibcmpd2147] | -0.0321 (inactive)
65 | N=c1c2ccccc2[nH]c2ccccc12 [euspeclibcmpd350] | 15 (active)
66 | O=c1[nH]c(O)cn1/N=C/c1ccc([N+](=O)[O-])o1 [euspeclibcmpd209] | 0.292 (inactive)
67 | CON(C)C(=O)c1cc(-c2ccccc2)nc2ccccc12 | 1.63 (inactive)
68 | N=c1ncn([C@@H]2O[C@H](CO)[C@@H](O)[C@H]2O)c(=O)[nH]1 [euspeclibcmpd436] | 15.1 (active)
69 | CN(C)CCOc1ccc(/C(=C(/CCCl)c2ccccc2)c2ccccc2)cc1 [euspeclibcmpd946] | 93.7 (active)
70 | NC(COP(=O)(O)O)C(=O)O (stereo not drawn) [euspeclibcmpd1153] | -0.195 (inactive)
71 | C=C(NC(=O)C(C)=NC(=O)c1csc(C2=NC3c4csc(n4)C4NC(=O)c5csc(n5)C(C(C)(O)C(C)O)NC(=O)C5CSC(=N5)C(=CC)NC(=O)C(C(C)O)NC(=O)c5csc(n5)C3(CC2)NC(=O)C(C)NC(=O)/C(C)=N/C(=O)C(C)NC(=O)C(C(C)CC)NC2C=Cc3c(C(C)O)cc(nc3C2O)C(=O)OC4C)n1)C(N)=O (stereo unspecified) [euspeclibcmpd703] | 19.1 (active)
